In all, about 370,000 compounds went through this assay and about 4,100 (1.1%) were called active. Only a selection was taken, and actives are over-represented in it overall. Unmarked numbers belong to inactive results.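 How the source made its calls: active means inhibition above the mean over all tested compounds plus 3 SD (cut at about 3.6% in these data); inactive means the rest.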

Broadly, the inhibition is the drop in the measured response relative to a control, in per cent.

A short description of this assay: relief of DAX-1 repression of SF-1 activity – cell-based, luminescence, SF-1 (NR5A1), full-length DAX-1, primary screen (AID 652010).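 Further: 0% = DAX-1 cells with DMSO and 100% = cells lacking DAX-1 with DMSO; higher inhibition means more luminescence from relief of DAX-1 repression.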 The following applies: HEK293T StAR-luciferase reporter, SF-1/DAX-1 repression relief; at 6.8 µM; hits give high values.
As for `Cc1cc(OCc2cc(C(=O)NCc3cc(C(C)C)no3)no2)cc(C)c1Cl`, the inhibition is 7.8% (active). In the case of `Cc1ccccc1CN1CCCCC(NC(=O)Nc2ccccc2F)C1=O` (configuration not stated) it was -2.67%; in that of `COc1ccc(-n2c(SCC(=O)NC3CCCC3)nnc2-c2ccncc2)cc1`, -0.56%; in that of `COC(=O)[C@]12C[C@H](CC(=O)NCc3ccc(C)o3)C(=O)N(CCC3=CCCCC3)C1=C[C@H](C(C)(C)C)O[C@@H]2C`, -0.72%. Take `O=C(Nc1ccccc1)c1ccccc1Br`: the inhibition was 4.1% (active). As for `CCCOP(=O)(c1ccc(N(C)C)cc1)C(O)c1cc(OC)c(OC)c(OC)c1` (configuration not stated), the figure is 0.1%. As for `COc1ccc(CN2C(=O)N3Cc4cc(OC)ccc4C3CS2(=O)=O)cc1` (configuration not stated), the figure is -0.73%; as for `Cc1cccc(NC(=O)COc2ccc(Br)cc2C)n1`, 2.42%; as for `CCc1c(-c2ccccc2OC)ncn1CCc1ccccc1OC`, -2.14%. As for `CN(CC(=O)Nc1ccc(C(N)=O)cc1)S(=O)(=O)c1ccc2c(c1)OCCO2`, the figure is -0.16%; as for `CN(C)C(=O)CSc1n[nH]c(-c2ccco2)n1`, -0.67%; as for `COC(=O)C1CN(Cc2ccc(F)cc2)CCS(=O)(=O)N1Cc1ccc(Cl)cc1` (configuration not stated), -1.11%. Consider `COC(=O)C[C@@H]1CC[C@@H]2[C@@H](COc3ccc(NC(=O)Nc4ccc(F)c(F)c4)cc3C(=O)N2C)O1`, for which the inhibition was -1.81%.

Take `CC(C)c1ccc(/C=C2\NC(=O)NC2=O)cc1`: the inhibition was 0.05%. In the case of `COc1ccc(Cn2cc(COC(=O)N(C)Cc3ccccc3)nn2)cc1`, the inhibition was -0.67%. In the case of `O=C1N(c2ccccc2)C(=Nc2ccccc2)SC12CC2` it was -0.44%; in that of `Cc1cccc(NC(=O)C(C)N2C(=O)C3C4CC(C(Br)C4Br)C3C2=O)c1` (configuration not stated), -0.17%; in that of `N=c1c2c3c(sc2nc2n1CCCCC2)CCCC3`, 0.02%. As for `Cc1nnc(SC(C)C(=O)Nc2ccc(S(=O)(=O)NC3CCCCC3)cc2)s1` (configuration not stated), the figure is 0.57%; as for `Cc1ccc(NC(=O)c2csc3c2CCCC3)cc1`, 4.28% (active). Turning to `CCCc1cc(=O)[nH]c2nnc(SCC(=O)Nc3nnc(SCC)s3)n12`, the inhibition is 2.35%. As for `COC(=O)c1c(C(=O)OC)c2n(c1C)CCS2`, the figure is 0.03%; as for `C=CCN1[C@H](CC(C)C)COc2cccc(N3CCCC3)c2S1(=O)=O`, -1.88%. In the case of `O=C(NCC(=O)N1CCCC(C(F)(F)F)C1)c1ccccc1F` (configuration not stated) it was 4.23% (active). In the case of `O=S(=O)(Nc1cccc(-c2ccc(N3CCOCC3)nn2)c1)c1ccc(Cl)c(Cl)c1` it was 0.25%; in that of `Cc1ccccc1C(=O)N[C@H](C(=O)N1CCC[C@H]1C(=O)NCc1ccccc1)C(C)C`, 0.49%.

As to `CCc1nonc1NC(=O)c1oc2ccc(Cl)cc2c1C`, the inhibition is 0.27%. For the compound `O=C(CCCCCn1c(=O)[nH]c2ccccc2c1=O)NCCc1c[nH]c2ccccc12`, the inhibition is -0.81%. Turning to `COC(=O)c1cc(S(=O)(=O)N2CCN(c3ccccc3C)CC2)cn1C`, the inhibition is -1.02%. Consider `C=CCn1c(SCC(N)=O)nnc1-c1ccccc1OC`, for which the inhibition was -0.12%. Turning to `O=C(c1cc(C2CCCCN2S(=O)(=O)c2ccccc2)on1)N1CCOCC1` (configuration not stated), the inhibition was -1.39%. Take `CCOc1ccc(NC(=O)N(CCC(C)C)C(C)c2ccco2)cc1` (configuration not stated): the inhibition was -0.03%. In the case of `COc1ccc2nc(SCc3ccccc3)nc(C)c2c1` it was 5.06% (active). Regarding `CC(C)(C)n1nc(C2CC2)c(Br)c1NC(=O)c1ccccc1F`, the inhibition is -1.59%.

Consider `COc1ccc(Nc2cc(=O)n(-c3ccccc3)c3c2c(=O)n(C)c(=O)n3C)cc1`, for which the inhibition is 0.33%.

For the compound `C=CCN1C(=O)[C@@H](CC(=O)NCCCOCCCC)[C@]2(C(=O)OCC)CCCCC/C=C/12`, the inhibition is 0.1%. As for `Fc1cnc(N2CCOCC2)nc1NCc1ccccc1`, the figure is 0.22%; as for `CCC(C)[C@@H](C(=O)OC)N(CCc1cn(Cc2ccccc2)nn1)S(=O)(=O)c1ccccc1Br` (some centres not stated), -0.61%; as for `O=C(CSc1nnc2ccccn12)c1ccccc1`, 4.08% (active).

As for `C=CCOC/C=C/C#CCN(CC=C)Cc1ccc(OC)cc1OC`, the inhibition was -0.5%.

On to `O=C(NC(=S)Nc1ccccc1C(=O)O)c1ccc(-c2ccc(Br)cc2)o1`, for which the inhibition is -0.57%. Regarding `CC1(C(=O)Nc2cccc3c2CCCC3)CCN1C(=O)C1(c2ccccc2)CC1` (configuration not stated), the inhibition was -0.73%. In the case of `COc1ccc(C(C)(O)c2nc(-c3cc(F)cc(F)c3)cs2)cc1` (configuration not stated) it was -0.31%; in that of `Cc1ccnc(NC(=O)CNC(=O)c2ccccc2)c1`, 6.34% (active); in that of `COc1ccc(-n2c(COc3ccc(C)cc3)nnc2SCC(=O)Nc2ccc(Oc3ccccc3)cc2)cc1`, -1.51%.

On to `Cc1ccc(C(=O)O/N=C(\N)c2ccccn2)cc1Cl`, for which the inhibition was 1.79%.

In the case of `CCOC(=O)c1c(C)[nH]c(C2=NNC(=NC(C)COC)SC2)c1C` (configuration not stated), the inhibition is 4.39% (active). Take `C/C(Cc1ccccc1)=N\NC(=O)CNC(=O)c1ccc2c(c1)OCCO2`: the inhibition was 0.38%. On to `Cc1ccc(S(=O)(=O)N2C[C@H]3n4c(=O)ccc(=O)n4C[C@H](OC(=O)NC4CCCC4)[C@@]3(O)C2)cc1`, for which the inhibition is -0.77%. Take `CCOc1ccccc1-c1cc(C(=O)N/N=C(\C)c2cccnc2)c2ccccc2n1`: the inhibition was 1.24%.

Take `CCCCNC(=O)C[C@H]1C(=O)N(Cc2ccc(OC)cc2)C2=CCCC[C@@]21C(=O)OCC`: the inhibition is -0.74%. As for `CCC(CO)Nc1cccc2c1S(=O)(=O)N(Cc1cn(Cc3ccccc3C(F)(F)F)nn1)Cc1ccccc1O2` (configuration not stated), the figure is 0.53%. Consider `Cc1ccc2cc(/C=N/Nc3ccc(C(=O)O)cc3)c(Cl)nc2c1`, for which the inhibition was 4.23% (active). In the case of `CCOC(=O)[C@]12CCCCC/C=C\1N(Cc1ccc(OC)cc1)C(=O)[C@H]2CC(=O)NCCCN1CCCC1=O`, the inhibition is 0.28%. Take `CCOC(=O)c1cc2c(nc1NC(=S)Nc1ccccc1)CC(C)(CC)OC2` (configuration not stated): the inhibition was -0.51%. On to `CCOc1cc(/C=N/O)ccc1OCc1ccccc1F`, for which the inhibition was 0.47%. As for `N#Cc1ccc(-c2nc3cc(C#N)c(C#N)cc3nc2-c2ccccc2)cc1C#N`, the figure is -0.36%.

As for `COCCCNC(=O)COc1cc(C)c(Cl)c(C)c1`, the inhibition was -0.64%. Take `O=c1oc(-c2ccccc2NS(=O)(=O)c2ccc(Cl)cc2)nc2ccccc12`: the inhibition was 0.22%.

For the compound `CCCOc1ccc(-c2c(C(=O)N/N=C/c3ccco3)nnn2-c2nonc2N)cc1`, the inhibition is -0.59%.

In the case of `O=C1Nc2ccccc2OC1CC(=O)N1CCCCCCC1` (configuration not stated), the inhibition is -0.39%. As for `Cc1ccc(-c2nc3ccc(Br)cn3c2Cc2ccccc2C(F)(F)F)cc1`, the figure is 7.12% (active); as for `CC[C@]1(O)C[C@@H]2CN(CCc3c([nH]c4ccccc34)[C@@](C(=O)OC)(c3cc4c(cc3OC)N(C)[C@H]3[C@@](O)(C(=O)OC)[C@H](OC(C)=O)[C@]5(CC)C=CCN6CC[C@]43[C@@H]65)C2)C1`, 9.42% (active). In the case of `COc1cc(/C=C/C(=O)Nc2ccc(OC)c(S(=O)(=O)N3CCOCC3)c2)ccc1OCC#N` it was -2.07%; in that of `O=C(Nc1ccc2c(c1)OCCO2)C(C1CC1)N1CCC(Cc2ccccc2)CC1` (configuration not stated), -0.46%. Consider `CC(=O)OCCN1CCCC12CCC(c1ccccc1)CC2` (configuration not stated), for which the inhibition was -0.24%. In the case of `CC(=O)OC12CCCN(C1)/C(=C/c1ccncc1)C2` (configuration not stated) it was 0.29%.

Turning to `CC1CN/C(=C\C(=O)c2ccc(Br)cc2)C(=O)N1` (configuration not stated), the inhibition is 4.26% (active). For `COc1ccc(CCNC(=O)CSc2nc3c([nH]2)c(=O)n(C)c(=O)n3C)cc1`, the inhibition is 0.31%. In the case of `CC1CCN(c2ccc(C(=O)O)cc2NS(=O)(=O)c2ccc(Br)s2)CC1`, the inhibition was -1.22%. Regarding `CCOc1ccccc1C(=O)N1CCC[C@@H]1C(=O)N1CCC[C@H]1C(=O)NCc1ccccc1`, the inhibition was 0.55%. In the case of `COC(=O)Cc1nnn2c1[C@H](C)[C@H](c1ccccc1Br)OCC2`, the inhibition was -0.78%. As for `O=C(c1ccccc1)c1ccc(-c2ccccc2C(=O)NC2CCCCN(Cc3ccc(Cl)cc3)C2=O)cc1` (configuration not stated), the figure is -0.77%; as for `CCCCCCc1cc2cc(-c3nnc(-c4cccc(OC)c4)o3)c(=O)oc2cc1O`, 1.42%; as for `CC(C)CSc1nnc(-c2cccnc2)n1Cc1ccccc1`, -1.22%.

For `Cc1c[nH]c2cccc(-c3ccc(Cl)cc3)c12`, the inhibition is -0.32%. Turning to `Cc1ccc(-c2nc3ccccc3[nH]2)cc1N`, the inhibition was 6.54% (active). Take `Fc1ccccc1/C=N/Nc1cc(N2CCCCC2)ncn1`: the inhibition is 3.71% (active).

For `CCOC(=O)[C@]12CCCCC/C=C\1N(Cc1ccc(OC)cc1)C(=O)[C@H]2CC(=O)NCc1ccc(C)o1`, the inhibition was 0.47%.

`CC(=O)c1ccc(NC(=O)c2sc3nc4n(c(=O)c3c2C)CCCCC4)cc1`: the inhibition was 4% (active). As for `CCOC(=O)c1nc(-c2ccc3c(c2)OCO3)[nH]c1C`, the inhibition was 2.3%.

`Cc1ccc(NC(=O)c2oc3ccccc3c2C)c([N+](=O)[O-])c1`: the inhibition was 0.06%.

The record behind these values is PubChem BioAssay AID652010 (The Scripps Research Institute Molecular Screening Center, 2013).
